# Reference: the supplement of paper PMC7156485
# ± gives the standard deviation of the averaged measurements.
# Tested on: HCC1569
# Assay: cell number relative to DMSO (% of DMSO); higher = more cells (less growth inhibition / toxicity)
# Settings: concentration: 10 µM; 24 h
# In short: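 After 24 h at 37 °C with compounds at 10 µM, in triplicate, HCC1569 and TDF cells were fixed with 3.7% formaldehyde. Immunostaining used a rabbit anti-H1.0 antibody and an AlexaFluor 647 secondary, with DAPI, and six fields per well were imaged at ×10. H1.0 nuclear intensity or cell number is presented as percent of the plate control, from the median of replicates, with HCC1569 values smoothed for positional effects.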
# 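Further: TDF denotes transformed human dermal fibroblasts of mesenchymal origin.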
row,Structure (SMILES),cell number
1,CC1(C(=O)O)CCCC2(C)c3cc(O)ccc3CCC12 (configuration not stated) [Podocarpic acid],100
2,CC(=O)C1=C(O)C2C3c4c[nH]c5cccc(c45)CC3C(C)(C)N2C1=O (configuration not stated) [Cyclopiazonic acid],95.5
3,O=c1[nH]c2ccccc2n1C1CCN(CCCC(c2ccc(F)cc2)c2ccc(F)cc2)CC1 [Pimozide],81.2 ± 11
4,"CCCC[N+]1(C)C2CC(OC(=O)C(CO)c3ccccc3)CC1C1OC12.[Br-] (single isomer, unassigned; (-)) [(-)-Scopolamine,n-Butyl-, bromide]",101
5,CC(=O)NCCc1c[nH]c2ccccc12 [N-Acetyltryptamine],101
6,C[N+]1(C)C2CCC1CC(OC(=O)C(CO)c1ccccc1)C2.O=[N+]([O-])[O-] (configuration not stated) [Atropine methyl nitrate],101
7,Cl.c1ccc2c(c1)OCC(C1=NCCN1)O2 (configuration not stated) [Idazoxan hydrochloride],102
8,C#C[C@]1(O)CC[C@H]2[C@@H]3CC[C@H]4Cc5nc6nc7ccccc7n6cc5C[C@]4(C)[C@H]3CC[C@@]21C,74.8
9,COc1ccc(C(=O)c2c(C)n(CCN3CCOCC3)c3ccccc23)cc1 [Pravadoline],110
10,CS(=O)(=O)O.S=C=Nc1cccc(C2(N3CCCCC3)CCCCC2)c1 [Metaphit methanesulfonate],106
11,"O=c1[nH]c2ccccc2n1C1CCN(Cc2ccc(-c3nc4cc5[nH]cnc5cc4nc3-c3ccccc3)cc2)CC1 [Akt Inhibitor VIII, Isozyme-Selective, Akti-1/2]",75.9
12,CCCCCC(C=CC=CCC=CCC=CCCCC(=O)O)OO (configuration not stated),106
13,"C[C@]12CC[C@@H](O)C[C@@H]1CC[C@@H]1[C@@H]2CC[C@]2(C)[C@@H](O)CC[C@@H]12 [5alpha-Androstane-3alpha,17beta-diol]",103
14,CCN(C)C(=O)Oc1cccc(C(C)N(C)C)c1 (configuration not stated) [Rivastigmine],102
15,CCCN1CCCC(c2cccc(O)c2)C1.Cl (stereo not drawn) [S(-)-3PPP hydrochloride],99.1
16,"CC(=O)[C@H]1CC[C@H]2[C@@H]3CC[C@H]4C[C@](C)(O)CC[C@]4(C)[C@H]3CC[C@]12C [(3alpha,5alpha)-3-hydroxy-3-methylpregnan-20-one]",105

row,Structure (SMILES),cell number
1,O=P1(N(CCCl)CCCl)NCCCO1 (configuration not stated) [Cyclophosphamide],107
2,CC(=O)OC1C(=O)C2(C)C(O)CC3OCC3(OC(C)=O)C2C(OC(=O)c2ccccc2)C2(O)CC(O)C(C)=C1C2(C)C (configuration not stated) [Baccatin III],105
3,CN(c1nc2ccccc2s1)C1CCN(CC(O)COc2ccc(F)c(F)c2)CC1.Cl.Cl (configuration not stated),84.8
4,"CC(N)C(O)c1ccc(O)c(O)c1 (single isomer, unassigned; (-)) [(-)-alpha-Methylnorepinephrine]",99.4
5,CCCCCCC(=O)CCCCCCC=CCC(O)C(O)C(N)(CO)C(=O)O (configuration not stated) [Myriocin],100
6,C[N+]1([O-])C2CCC1CC(OC(=O)C(CO)c1ccccc1)C2.Cl (configuration not stated),97.9
7,CNC(=O)OCC[N+](C)(C)C.[Cl-] [Methylcarbamylcholine chloride],101
8,Cc1sc2ccccc2c1CC1=NCCN1.O=C(O)C(=O)O [Benazoline oxalate],104
9,"CCCCCC1OC1CC=CCCCCCCCC(=O)O (configuration not stated) [Leukotoxin B (12,13-EODE)]",105
10,NC(CCCCCP(=O)(O)O)C(=O)O (stereo not drawn) [D(-)-2-Amino-7-phosphonoheptanoic acid],99.9
11,"CC12CCC3C(CCC4=CC(=O)CCC43C)C1CCC2=O (configuration not stated) [4-Androstene-3,17-dione]",95.3
12,C[N+](C)(C)CCCCCCCCCC[N+](C)(C)C [Decamethonium],105
13,CC1OC1P(=O)([O-])[O-].[Na+].[Na+] (configuration not stated) [Phosphomycin disodium],100
14,Br.CCCN(CCC)C1CCc2ccc(O)cc2C1 (stereo not drawn) [R-(+)-7-Hydroxy-DPAT hydrobromide],99.8
15,"CS(=O)(=O)O.Cc1c(C(=O)c2cccc3ccccc23)c2cccc3c2n1C(CN1CCOCC1)CO3 (stereo not drawn) [( R)-(+)-WIN 55,212-2 mesylate]",72.8
16,CN(C)C(=O)Oc1ccc[n+](C)c1.[Br-] [Pyridostigmine bromide],103
